# Assay results taken from the supplement of paper PMC12494721.
# Counter-ions that a name gives are not always drawn.
# Tested on: Clostridium sporogenes DSM 1664
# Assay: growth (OD595) fold change vs plate DMSO controls (fold change (ratio)); higher = more growth
# Conditions: incubation time: 27 h, anaerobic, 37 °C
# Method in brief: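 Anaerobic 27 h, 37 °C mGAM 96-well cultures were shaken, then read for absorbance at 595 nm. Values were blank-subtracted and corrected for compound background using 20 µM compound solutions in water. A calibration factor of 5 converted them to OD. Growth is the fold change versus the median of plate DMSO controls. Fold changes above 1.5 were set to NA, and values are the mean of 2 biological replicates.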
row,Structure (SMILES),growth
1,COc1ccc(CC(C)NCC(O)c2ccc(O)c(NC=O)c2)cc1 (stereo not drawn) [Formoterol fumarate] (20 µM),1.13
2,CCN(CC)CCc1nc(-c2ccccc2)no1 [Oxolamine citrate salt] (20 µM),1.13
3,O=C(O)c1cc(-c2ccc(F)cc2F)ccc1O [Diflunisal] (20 µM),1.05
4,NC(=O)NC1NC(=O)NC1=O (stereo not drawn) [Allantoin] (20 µM),1.05
5,CN1CCCN=C1/C=C/c1cccs1 [Pyrantel tartrate] (20 µM),1.14
6,CCN1CCN(c2cc3c(cc2F)c(=O)c(C(=O)O)cn3C2CC2)CC1 [Enrofloxacin] (20 µM),0.0184
7,CCCNC(C)C(=O)Nc1c(C)csc1C(=O)OC (stereo not drawn) [Articaine hydrochloride] (20 µM),0.923
8,CCN(CC)CC(=O)Nc1c(C)cccc1C [Lidocaine hydrochloride] (20 µM),0.845
9,CCn1cc(C(=O)O)c(=O)c2cc(F)c(N3CCNC(C)C3)c(F)c21 (stereo not drawn) [Lomefloxacin hydrochloride] (20 µM),0.0338
10,C[C@]12CCC(=O)C=C1CC[C@@H]1[C@@H]2C(=O)C[C@@]2(C)[C@H]1CC[C@]2(O)C(=O)CO [Cortisone] (20 µM),1.15
11,CCN(CC)CCNC(=O)c1cc(Cl)c(N)cc1OC [Metoclopramide monohydrochloride] (20 µM),1.08
12,C[C@@H](CN1CC(=O)NC(=O)C1)N1CC(=O)NC(=O)C1 [Dexrazoxane hydrochloride] (20 µM),1.26
13,CCOc1ccc(NC(C)=O)cc1 [Phenacetin] (20 µM),1.11
